Screens deposited in PubChem BioAssay by National Center for Advancing Translational Sciences (NCATS).
D2 ag-1 = HTS Assay for Allosteric Agonists of the Human D2 Dopamine Receptor: Primary Screen for Agonists. D(2) dopamine receptor (Homo sapiens), P14416. HEK293 T-REx D2 cells, calcium flux agonist mode. activation, % at 2 µM. hit rate 0.53% among 340,000. AID 485358, 2010;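 active = activation over 3 SD above normal in the single-dose calcium agonist read, cut at about 30% in these data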; also: 0% is about no effect
Target sequence (P14416 whole entry, looked up): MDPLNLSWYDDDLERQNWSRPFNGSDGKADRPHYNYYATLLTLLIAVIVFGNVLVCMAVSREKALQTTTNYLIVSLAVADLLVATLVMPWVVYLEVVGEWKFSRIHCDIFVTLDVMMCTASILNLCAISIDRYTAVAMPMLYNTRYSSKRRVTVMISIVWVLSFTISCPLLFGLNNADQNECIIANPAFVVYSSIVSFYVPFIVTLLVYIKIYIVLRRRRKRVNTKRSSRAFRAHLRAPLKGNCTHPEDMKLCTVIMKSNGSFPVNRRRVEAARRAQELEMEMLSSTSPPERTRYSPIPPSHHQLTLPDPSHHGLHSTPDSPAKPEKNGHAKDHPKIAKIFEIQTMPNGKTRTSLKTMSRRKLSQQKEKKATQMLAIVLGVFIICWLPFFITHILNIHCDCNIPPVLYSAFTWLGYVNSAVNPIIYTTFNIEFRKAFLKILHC
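Calcium-flux readout, 1 cycle/sec over 180 s following compound pin transfer, in inducible HEK293 Trex D2 cells (force-coupled); dopamine controls included. Positive calcium responses during this window marked compounds as potential agonists.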
D2 PAM-1 = Beta-Arrestin HTS for Positive Allosteric Modulators of the Human D2 Dopamine Receptor: Potentiators; DiscoveRx D2 beta-arrestin cells, luminescence, 90 min; 100% = 57 uM dopamine signal; potentiation, % (concentration not given with the values); hit rate 0.23% among 360,000; in the data active = potentiation above about 50%; inconclusive = mostly about 30% to 49%
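PathHunter D2 cells, attached overnight at 37 deg C, received compound in DMSO plus dopamine at EC20 (50 nM final) for 90 min at 37 deg C. Beta-arrestin recruitment was read as luminescence after 1 h with detection reagent at ambient temperature.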
D2 antag = HTS Assay for Allosteric Antagonists of the Human D2 Dopamine Receptor: Primary Screen for Antagonists | AID 485344, 2010 | hit rate 2% among 340,000 | HEK293 TREx D2 cells, calcium flux, dopamine EC80 | inhibition, % at 10 µM | D(2) dopamine receptor (Homo sapiens), P14416; in the data active = inhibition above about 30%; inactive = below that, where a call was filed; also: 0% is about no effect
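Measurement of antagonist activity uses fluorescent calcium dye in inducible HEK293 T-REx D2 cells: 10 s baseline, compound addition with 180 s read, EC80 dopamine addition with a further 180 s read.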
D2 ag-2 = Beta-Arrestin HTS for Positive Allosteric Modulators of the Human D2 Dopamine Receptor: Agonists | D(2) dopamine receptor (Homo sapiens), P14416 | DiscoveRx PathHunter D2 beta-arrestin, luminescence, 90 min; 100% = 57 uM dopamine signal | activation, % (test concentration not listed) | hit rate 0.084% among 360,000; in the data active = activation above about 40%; inconclusive = between about 15% and that limit
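Agonist mode: compounds alone added to overnight-plated D2 PathHunter cells for 90 min at 37 C, with 57 uM final dopamine (EC100) defining full response. Beta-arrestin recruitment detected by chemiluminescent reagent, read after 1 h at ambient temperature.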
D2 PAM-2 = HTS Assay for Positive Allosteric Modulators of the Human D2 Dopamine Receptor: Primary Screen for Potentiators | HEK293 T-REx D2, calcium flux, EC20 dopamine potentiation | potentiation, % at 10 µM | hit rate 0.34% among 340,000 | AID 485347, 2010;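 active = potentiation over 3 SD above the plate norm, cut at about 30% in these data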; also: 0% is about no effect
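Calcium flux readout, no-wash dye, 1 read/s. Inducible HEK293 Trex D2 line, overnight 30 C. Compound alone 180 s (agonist flags), then EC20 dopamine, another 180 s to score potentiation.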
* marks the source's active call; other numbers are inactive results; ? = inconclusive; nt = no result given. Sampled rows, rich in hits. Any-hit rate of the full collection: about 2.4%.

SMILES	D2 ag-1	D2 PAM-1	D2 antag	D2 ag-2	D2 PAM-2
Cc1ccc(-c2nnc(-c3ccc4c(c3)OCO4)o2)cc1	5	-10	-12	-3	17
COc1ccc(Cn2c(SCc3ccc(C(=O)NC4CCCC4)cc3)nc3cccnc32)cc1	-1	nt	nt	nt	-4
CCn1c2ccccc2c2cc(NC(=O)Cc3ccc(S(=O)(=O)N4CCOCC4)s3)ccc21	0	1	36*	0	-6
COc1cccc(Cn2cccc(NC(=O)NC3CCCCC3)c2=O)c1	0	-7	29	0	31*
Nc1cc(=O)nc(SCC(=O)N2CCN(c3ccccc3)CC2)n1-c1ccccc1	13	-9	6	0	-2
CN(CCN1CCc2ccccc2C1)Cc1nc(-c2ccc3c(c2)OCO3)no1	0	-15	44*	4	-22
CCC1CCCCN1CC(=O)c1c(C)[nH]c2cc(C)ccc12 (configuration not stated)	1	-2	33*	3	-5
CCN(CC)C(=O)N1CCN(Cc2ccc3c(c2)OCO3)CC1	33*	-4	-16	-2	-10
COc1ccc2ncc3c(-c4ccc(C)c(C)c4)nn(CC(=O)NC4CCCCC4)c3c2c1	1	nt	nt	nt	9
Cc1ccc(-c2nc3ncccc3o2)cc1NC(=O)Cc1ccc(Cl)cc1	0	-9	15	-1	31*
O=C(CSc1nc2ncccc2o1)Nc1cccc(C(F)(F)F)c1	2	nt	nt	nt	4
O=C(O)c1csc(-n2nc(-c3ccccc3)cc2C(F)(F)F)n1	0	-10	48*	4	15
COc1cccc(C(=O)Nc2ccc3nc(N4CCC(C)CC4)cc(C)c3c2)c1	0	nt	nt	nt	3
O=c1ccc2ccccc2c2ccccc12	nt	-13	nt	-7	nt
Cc1c(C(=O)NCc2ccccc2)c(-c2ccccc2)nn1-c1ccccc1	1	-2	36*	1	1
COc1ccccc1N1CCN(CCN(C(=O)c2ccc(F)cc2)c2ccccn2)CC1	1	-35	61*	-3	-20
Nc1nc(N2CCN(C(c3ccccc3)c3ccccc3)CC2)n[nH]1	0	4	-3	-1	-2
COc1ccccc1C(=O)COC(=O)CCN=C1NS(=O)(=O)c2ccccc21	0	-16	-14	2	-3
Cc1ccccc1C(=O)N1CCC(C(=O)N(C)CCOc2ccccc2)CC1	0	-4	-3	-7	5
Cc1ccnc(NC(=O)CC(NC(=O)c2ccccc2Cl)c2ccccc2)c1 (configuration not stated)	1	-7	-17	-1	2
CC(C)Oc1ccc(S(=O)(=O)N2CCCCC2)cc1NC(=O)CN1CCCC1c1cccs1 (configuration not stated)	0	-1	33*	0	-4
O=S(=O)(c1ccc2nc(-c3ccco3)c(-c3ccco3)nc2c1)N1CCOCC1	-2	56*	-2	4	17
CC(C)c1cccc(C(C)C)c1NC(=O)c1ccccc1	-2	0	43*	-4	-12
O=[N+]([O-])c1cc(-c2nc(-c3ccncc3)no2)cc([N+](=O)[O-])c1	0	95*	6	?	3
CC1CCCN(c2ncnc3c2nnn3C)C1 (configuration not stated)	-2	nt	nt	nt	4
COc1ccc(-n2cc(C(=O)Nc3ccccc3C#N)c3ccccc3c2=O)cc1	0	nt	nt	nt	7
O=C(CSc1nc2ccccc2s1)N1CCOCC1	1	4	-19	-1	15
Cc1ccc(NC(=O)N2CCN(c3nnc(C)c4c(C)n(-c5ccc(Cl)cc5)nc34)CC2)c(C)c1	0	nt	nt	nt	-7
